Bioassay records from PubChem BioAssay.
Shown are actives, neighbours in structure and some others; about 27% of the full set was active somewhere.
CYP2C19 act: increases human CYP2C19 enzyme activity; 96,000 tested, under 10 active; activation factor at 5 µM; P33261; recombinant CYP2C19, luciferin-H EGE luminescence; hits give high values; 0 = fully inhibited enzyme, 1 = untreated enzyme; AID 1025;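 active = activation factor of at least 2 at 5 µM in the primary screen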;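 also: 0 = wells with 2.5 mM tranylcypromine and 1 = vehicle-only wells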
sEH inhibitor: soluble epoxide hydrolase (human) inhibition; P34913; recombinant human sEH enzymatic activity assay; inhibition, % at 2 µM; 91,000 compounds, 0.34% hits; AID 707; in the data active = inhibition above about 80%
CYP2C19 inh: blocks human cytochrome P450 2C19; 96,000 compounds, 21% hits; CYP2C19 Supersomes, luciferin-H EGE luminescence, 30 min; inhibition, % at 5 µM; P33261;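 active = CYP2C19 inhibition above a set limit at 5 µM in the primary screen, cut at about 50% in these data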;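 also: plate controls were negative control wells for no effect and 2.5 mM tranylcypromine positive control for full effect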
CYP2C9 inhib: human CYP2C9 inhibition | CYP2C9 Supersomes, luciferin-H conversion, luminescence | inhibition, % at 5 µM | 96,000 compounds, 20% hits | AID 777;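 active = blocking of liver enzyme CYP2C9 beyond about 50% at 5 µM, limit read from the data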
Target sequence (P11712 whole entry, looked up): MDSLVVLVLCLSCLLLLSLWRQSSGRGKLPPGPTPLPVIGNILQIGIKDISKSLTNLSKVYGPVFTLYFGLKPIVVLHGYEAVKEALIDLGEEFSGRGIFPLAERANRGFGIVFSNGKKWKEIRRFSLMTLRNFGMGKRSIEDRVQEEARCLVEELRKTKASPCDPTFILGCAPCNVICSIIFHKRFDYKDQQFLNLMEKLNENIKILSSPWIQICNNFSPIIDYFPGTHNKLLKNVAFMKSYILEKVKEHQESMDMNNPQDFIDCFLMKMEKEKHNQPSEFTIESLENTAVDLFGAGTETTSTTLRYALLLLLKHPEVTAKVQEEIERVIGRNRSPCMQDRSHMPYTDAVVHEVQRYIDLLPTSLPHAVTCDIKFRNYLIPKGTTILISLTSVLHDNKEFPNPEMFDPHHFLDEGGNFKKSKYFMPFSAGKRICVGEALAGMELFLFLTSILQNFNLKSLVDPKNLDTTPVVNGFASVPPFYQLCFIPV
sEH act: increases human soluble epoxide hydrolase activity | 91,000 compounds, 0.04% hits | purified human sEH enzymatic activity, activator screen | activation, % at 2 µM | AID 717 | P34913; in the data active = activation above about 37%
CYP2C9 activ: activators of human CYP2C9; P11712; recombinant CYP2C9, luciferin-H conversion, luminescence; hits give high values; factor 1 = untreated enzyme, 0 = blocked; activation factor at 5 µM; 96,000 compounds, 1.4% hits; AID 1024;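 active = activation factor of 2 or more for CYP2C9 at a 5 µM dose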;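 also: 0 = sulfaphenazole-blocked wells and 1 = vehicle-only wells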
Numbers without * were called inactive.

Screening COc1ccc(-c2csc(NC(=O)C3CCCCN3S(=O)(=O)c3ccccc3)n2)cc1 (stereo unspecified) returned CYP2C19 act 0.6, sEH inhibitor 12.0, CYP2C19 inh 38.9, CYP2C9 inhib 88.3*, sEH act -11.6 and CYP2C9 activ 0.1.
For CC1CCCC(NC(=O)COC(=O)CCC2CCCC2)C1C (stereo unspecified) the results were CYP2C19 act 0.6, sEH inhibitor 31.5, CYP2C19 inh 39.9, CYP2C9 inhib 63.5*, sEH act -32.1 and CYP2C9 activ 0.4.
`Cc1c(C(=O)O)sc(=S)n1CCOc1ccccc1` gave CYP2C19 act 1, sEH inhibitor 3.3, CYP2C19 inh 2.4, CYP2C9 inhib 12.3, sEH act -3.7 and CYP2C9 activ 0.9.
CC1CCCCN1C(=O)Cn1c(=O)oc2ccccc21 (stereo unspecified) was read as sEH inhibitor -14.9 and sEH act 16.7.
Screening O=c1[nH]c(SCc2n[nH]c(=S)n2-c2ccccc2)nc2sc3c(c12)CCC3 returned CYP2C19 act 0.7, sEH inhibitor 9.7, CYP2C19 inh 27.9, CYP2C9 inhib 71.8*, sEH act -7.3 and CYP2C9 activ 0.3.
`O=C(COC(=O)c1cccc(C(=O)OCC(=O)NC2CCCCC2)n1)NC1CCCCC1` gave CYP2C19 act 1, sEH inhibitor -6.7, CYP2C19 inh -4.7, CYP2C9 inhib 3.6, sEH act 8.2 and CYP2C9 activ 1.
`O=C1CC(Nc2ccccc2)C(=O)N1CCc1ccccc1` (stereo unspecified) gave CYP2C19 act 0.2, sEH inhibitor -10.0, CYP2C19 inh 79.2*, CYP2C9 inhib 8.3, sEH act 12.2 and CYP2C9 activ 0.9.
O=C(COc1ncnc2sccc12)N1CCN(S(=O)(=O)c2ccc(Cl)cc2)CC1 was read as CYP2C19 act 1, sEH inhibitor 16.4, CYP2C19 inh 0.6, CYP2C9 inhib 11.6, sEH act -18.8 and CYP2C9 activ 0.9.
`CC(C)C(=O)Nc1ccc(-c2csc(-c3ccccc3)n2)cc1` gave CYP2C19 act 1, sEH inhibitor -3.4, CYP2C19 inh -3.6, CYP2C9 inhib -21.0, sEH act 1.3 and CYP2C9 activ 1.2.
CCN(CC)S(=O)(=O)c1ccc(NC(=O)Cn2c(=O)oc3ccccc32)cc1 was read as CYP2C19 act 0.8, sEH inhibitor -3.0, CYP2C19 inh 23.1, CYP2C9 inhib 48.0, sEH act 2.6 and CYP2C9 activ 0.5.
CSc1cccc(-n2c(C)cc(C(N)=O)c2C)c1 was read as CYP2C19 act 0.3, sEH inhibitor -2.4, CYP2C19 inh 69.4*, CYP2C9 inhib 19.4, sEH act 2.0 and CYP2C9 activ 0.8.
`COC(=O)c1ccccc1S(=O)(=O)N1Cc2cc([N+](=O)[O-])ccc2Oc2ccccc21` gave CYP2C19 act 0, sEH inhibitor 0.2, CYP2C19 inh 100.4*, CYP2C9 inhib 61.5*, sEH act 2.9 and CYP2C9 activ 0.4.
For Cc1noc(C)c1CSCC(=O)OCC(=O)Nc1sccc1C#N the results were CYP2C19 act 0.6, sEH inhibitor -16.8, CYP2C19 inh 38.0, CYP2C9 inhib 67.2*, sEH act 17.4 and CYP2C9 activ 0.3.
`Nc1nc(C2CCCN2S(=O)(=O)c2ccc(Cl)cc2)cs1` (stereo unspecified) gave CYP2C19 act 0.2, sEH inhibitor 3.0, CYP2C19 inh 80.2*, CYP2C9 inhib 11.3, sEH act -2.6 and CYP2C9 activ 0.9.
For O=C(NC1CCCC1)C1CCCN1S(=O)(=O)c1cccc2cccnc12 (stereo unspecified) the results were CYP2C19 act 0.4, sEH inhibitor 7.2, CYP2C19 inh 59.3*, CYP2C9 inhib 4.1, sEH act -8.3 and CYP2C9 activ 1.
Screening O=C(COC(=O)c1ccccn1)NCCCc1ccccc1 returned CYP2C19 act 0.6, sEH inhibitor 9.5, CYP2C19 inh 38.4, CYP2C9 inhib 15.8, sEH act -10.7 and CYP2C9 activ 0.8.
For COc1ccc(S(=O)(=O)N2CCCC2C(=O)Nc2nc3c(s2)CCCC3)cc1 (stereo unspecified) the results were CYP2C19 act 0.6, sEH inhibitor -8.5, CYP2C19 inh 39.8, CYP2C9 inhib 80.1*, sEH act 8.3 and CYP2C9 activ 0.2.
Screening O=C1c2ccccc2C(Nc2ccc3nc(-c4cccnc4)[nH]c3c2)N1Cc1ccco1 (stereo unspecified) returned CYP2C19 act 0.7, CYP2C19 inh 25.6, CYP2C9 inhib 93.1* and CYP2C9 activ 0.1.
`CC(C)(C)NC(=O)NC(=O)COC(=O)C1=COCCO1` gave CYP2C19 act 1.1, sEH inhibitor 2.6, CYP2C19 inh -5.4, CYP2C9 inhib 1.3, sEH act -1.2 and CYP2C9 activ 1.
O=C1CCC(C(=O)O)(c2ccccc2)C1 (stereo unspecified) was read as CYP2C19 act 1.2, sEH inhibitor 5.3, CYP2C19 inh -15.5, CYP2C9 inhib -3.8, sEH act -6.6 and CYP2C9 activ 1.
Screening CC1(C(=O)NC2CCCCCCC2)CCC(=O)N1CCN1CCOCC1 (stereo unspecified) returned CYP2C19 act 1, CYP2C19 inh 0.2, CYP2C9 inhib 17.5 and CYP2C9 activ 0.8.
For COc1ccc(C(=O)CC2OC(=O)c3ccccc32)cc1OC (stereo unspecified) the results were sEH inhibitor -5.0 and sEH act 7.7.
`CC(=O)c1c(C)[nH]c(C(=O)CSc2nnc(-c3cccs3)n2Cc2ccccc2)c1C` gave CYP2C19 act 0.3, sEH inhibitor 5.8, CYP2C19 inh 72.8*, CYP2C9 inhib 72.2*, sEH act -6.0 and CYP2C9 activ 0.3.
For CCOC(=O)C1CCN(C(=O)c2ccc(SC)cc2OC)CC1 the results were CYP2C19 act 0, sEH inhibitor -5.9, CYP2C19 inh 98.8*, CYP2C9 inhib -37.9, sEH act 6.3 and CYP2C9 activ 1.4.
CN(C)CCNc1oc(COc2ccc(Cl)cc2)nc1C#N was read as CYP2C19 act 0.7, sEH inhibitor -6.8, CYP2C19 inh 26.8, CYP2C9 inhib 13.1, sEH act 9.7 and CYP2C9 activ 0.9.
CCSc1nc(N2CCOCC2)c2c(c1C#N)CC(C)(C)N(C)C2 was read as CYP2C19 act 0.5, sEH inhibitor -7.4, CYP2C19 inh 50.8*, CYP2C9 inhib 87.4*, sEH act 6.4 and CYP2C9 activ 0.1.
`c1ccc(CN2CCC(Nc3nc(-c4ccccc4)nc4ccccc34)CC2)cc1` gave CYP2C19 act 0.4, sEH inhibitor -2.5, CYP2C19 inh 60.6*, CYP2C9 inhib 86.2*, sEH act 2.3 and CYP2C9 activ 0.1.
CCOc1ccc(N(CC(=O)NC(C)CC)S(=O)(=O)c2c(C)noc2C)cc1 (stereo unspecified) was read as CYP2C19 act 0.4, CYP2C19 inh 63.9*, CYP2C9 inhib 27.6 and CYP2C9 activ 0.7.
`Cc1cccc(OCC(=O)Nc2nonc2NC(=O)COc2cccc(C)c2)c1` gave sEH inhibitor -2.3 and sEH act -0.2.
